# Assay results from PubChem BioAssay (EPA / NIEHS).
# Calls of active or inactive are those of the source. Rule for the calls: active = hit-call score of the fitted dose curve at least 0.9, where 1 is the maximum; inactive = score below 0.9.
# Experiment: CEETOX_H295R_CORTISOL: CeeTox H295R High-throughput Steroidogenesis Assay for Cortisol (AID 2283438);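 note: cortisol secreted into medium quantified by LC-MS/MS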
# Conditions: actives raise or lower the signal
# Method in brief: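 Forskolin 10 uM 48 h prestim → test cmpd in DMSO (0.1% final) 48 h → medium MTBE-extracted → LC-MS/MS cortisol vs 7-pt std curve. Gain/loss of signal fitted vs DMSO. MTT viability in same wells.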
row,SMILES,outcome
1,CCCCCCCCCCCCN1CCOCC1,inactive
2,O=C(OCc1ccccc1)c1ccccc1O,inactive
3,CC(=O)c1ccc2ccccc2c1,inactive
4,COc1ccc2[nH]cc(CCNC(C)=O)c2c1,inactive
5,c1ccc(OCCOc2ccccc2)cc1,inactive

# Experiment: CEETOX_H295R_DOC: CeeTox H295R High-throughput Steroidogenesis Assay for DOC (AID 2283439)
# Conditions: actives raise or lower the signal
# Method in brief: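 Readout: 11-deoxycorticosterone in culture medium by reverse-phase C18 HPLC with ESI+ tandem MS after MTBE extraction. Cells: H295R, forskolin-primed (10 uM, 48 h), chemical-treated 48 h; DMSO 0.1% final. Activity fitted bidirectionally versus DMSO.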
SMILES,AC50,outcome
CCCCCCCCCCCCN1CCOCC1,0.549 µM (active),–
O=C(OCc1ccccc1)c1ccccc1O,–,inactive
CC(=O)c1ccc2ccccc2c1,–,inactive
COc1ccc2[nH]cc(CCNC(C)=O)c2c1,–,inactive
c1ccc(OCCOc2ccccc2)cc1,–,inactive

# Experiment: CEETOX_H295R_ESTRONE: CeeTox H295R High-throughput Steroidogenesis Assay for Estrone (AID 2283441);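 note: estrone secreted into medium measured by LC-MS/MS after dansyl derivatization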
# Conditions: actives raise or lower the signal
# Method in brief: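 H295R cells prestimulated 48 h with 10 uM forskolin, then exposed 48 h to chemicals in 0.1% DMSO final; estrone in medium extracted with MTBE, dansyl-derivatized, quantified by HPLC-MS/MS; bidirectional fitting versus DMSO, viability by MTT.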
row,SMILES,outcome
1,CCCCCCCCCCCCN1CCOCC1,inactive
2,O=C(OCc1ccccc1)c1ccccc1O,inactive
3,CC(=O)c1ccc2ccccc2c1,inactive
4,COc1ccc2[nH]cc(CCNC(C)=O)c2c1,inactive
5,c1ccc(OCCOc2ccccc2)cc1,inactive
6,CC(=O)C1=C(C)[C@@H]2C[C@@]3(C1)[C@H](C)CC[C@H]3C2(C)C,inactive

# Experiment: CEETOX_H295R_PROG: CeeTox H295R High-throughput Steroidogenesis Assay for Progesterone (PROG) (AID 2283442);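 for AC50: human H295R adrenal cells primed with 10 µM forskolin before dosing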
# Conditions: actives raise or lower the signal
# Method in brief: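 H295R adrenal cells prestimulated 48 h with 10 uM forskolin, then exposed 48 h to test chemical in 0.1% DMSO. Progesterone in medium quantified by HPLC-MS/MS after MTBE extraction; viability checked by MTT in same wells.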
SMILES,AC50,outcome
CCCCCCCCCCCCN1CCOCC1,0.304 µM (active),–
O=C(OCc1ccccc1)c1ccccc1O,50 µM (active),–
CC(=O)c1ccc2ccccc2c1,–,inactive
COc1ccc2[nH]cc(CCNC(C)=O)c2c1,20 µM (active),–
c1ccc(OCCOc2ccccc2)cc1,14.3 µM (active),–
CC(=O)C1=C(C)[C@@H]2C[C@@]3(C1)[C@H](C)CC[C@H]3C2(C)C,–,inactive
